According to PMC5540273 (PLoS ONE, 2017):

Tests used:
Settings in all cases: concentration: 1 μM, replicates: in singlicate; n = 1
[1] = test system: T1, YANK2
T1 construct: gene STK32B

[2] = test system: T2, YANK3
T2 construct: gene STK32C

[3] = test system: T3, YES
T3 construct: gene YES1

[4] = test system: T4, YSK1
T4 construct: gene STK25

[5] = test system: T5, YSK4
T5 construct: gene MAP3K19

[6] = test system: ZAK
[7] = test system: ZAP70
[8] = test system: T6, p38-alpha
T6 construct: gene MAPK14

[9] = test system: T7, p38-beta
T7 construct: gene MAPK11

[10] = test system: p38-delta
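Also: KINOMEscan kinase panel screen.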

Structure (SMILES)	%Inh [1]	%Inh [2]	%Inh [3]	%Inh [4]	%Inh [5]	%Inh [6]	%Inh [7]	%Inh [8]	%Inh [9]	%Inh [10]
Cc1ccc(NC(=O)Nc2ccccc2F)cc1-c1ccc(C(=O)Nc2ccncc2)cc1 [GSK1398477]	12%	16%	26%	3%	86%	60%	0%	36%	12%	36%
Nc1nccc(-c2c(-c3ccc(F)cc3)ncn2C2CCN(Cc3ccccc3)CC2)n1 [SB-219980]	64%	30%	0%	0%	34%	0%	21%	99.7%	18%	0%
Cc1ccc(NC(=O)c2ccc(Cl)cc2)cc1-c1ccc(C(=O)Nc2ccncc2)cc1 [GSK1398467]	10%	17%	18%	0%	40%	17%	6%	65%	29%	27%
O=C(Nc1n[nH]c2nc(-c3ccco3)c(Br)cc12)C1CCN(Cc2ccccc2)C1.O=C(O)[C@H](O)[C@@H](O)C(=O)O (stereo not shown) [SB-742034]	9%	0%	12%	0%	56%	0%	35%	13%	15%	7%
Cn1cncc1-c1cc2c(Nc3ccc(OCc4ccccc4)cc3)ncnc2cn1 [GW281179]	0%	15%	19%	4%	27%	43%	20%	0%	0%	52%
COC(=O)c1cccc(NC(=O)NC2CCN(c3ccnc(Nc4ccc(OC)cc4)n3)C2)c1 (stereo not shown) [GSK1379746]	0%	8%	13%	0%	22%	0%	0%	3%	0%	6%
COC(=O)C(Cc1ccccc1)NC(=O)NC1CCN(c2ccnc(Nc3ccc(F)cc3)n2)C1 (stereo not shown) [GSK1379714]	0%	7%	0%	0%	82%	5%	7%	0%	0%	0%
COc1cccc(C2=C(Nc3cc(Cl)c(O)c(Cl)c3)C(=O)NC2=O)c1 [SB-390767]	0%	4%	19%	0%	30%	0%	0%	0%	0%	39%
COc1ccc(Nc2nccc(N3CCC(NC(=O)C(C)c4ccc(Cl)cc4)CC3)n2)cc1 (stereo not shown) [GSK1379812]	2%	1%	0%	0%	0%	0%	0%	1%	0%	27%
Cc1ccc(NC(=O)Nc2ccccc2)cc1-c1ccc(C(=O)Nc2ccncc2)cc1 [GSK1398471]	5%	0%	12%	21%	94.6%	53%	0%	0%	0%	19%
Fc1ccc(-c2nc[nH]c2-c2ccncc2)cc1 [SB-217360]	28%	0%	0%	0%	22%	0%	0%	97.9%	21%	0%
Cn1cnc2c(N)ncnc21 [SKF-97623]	0%	0%	0%	0%	0%	0%	12%	0%	0%	4%
COc1ccc(CSc2nnc(-c3ccc4c(c3)CCO4)o2)cc1	0%	0%	0%	0%	0%	0%	0%	0%	0%	23%
CCc1ccc(-c2ccc3c(c2)-c2n[nH]cc2S(=O)(=O)N3C)cc1	0%	0%	0%	0%	0%	5%	3%	0%	0%	0%
COC(=O)c1cccc(NC(=O)NC2CCN(c3ccnc(Nc4ccc(F)cc4)n3)C2)c1 (stereo not shown) [GSK1379725]	0%	0%	8%	0%	8%	2%	0%	0%	0%	51%
CC(=O)c1c(C)c2cnc(Nc3ccc(N4CCNCC4)cn3)nc2n(C2CCCC2)c1=O	0%	0%	6%	0%	10%	0%	0%	0%	0%	22%
CC[C@@H]1CO[C@H](C(=O)Nc2ccccc2)CN1c1cc(-c2ccc3c(N)n[nH]c3c2)nc(NC)n1 [GSK2376236]	77%	0%	0%	6%	1%	0%	0%	8%	0%	26%

Structure (SMILES)	%Inh [1]	%Inh [2]	%Inh [3]	%Inh [4]	%Inh [5]	%Inh [6]	%Inh [7]	%Inh [8]	%Inh [9]	%Inh [10]
O=C(Nc1n[nH]c2nc(-c3cccs3)c(Br)cc12)C1CC1 [SB-735297]	11%	0%	8%	0%	95.3%	30%	0%	4%	2%	0%
O=c1cc(N2CCOCC2)nc2n(Cc3cccc(Cl)c3Cl)c3ccccc3n12 [GSK2299009]	0%	29%	17%	21%	3%	5%	0%	12%	1%	16%
Cc1c(Cn2c(C)c(C)n3c(=O)cc(N4CCOCC4)nc23)cccc1C(F)(F)F [GSK2328680]	0%	0%	7%	14%	0%	16%	0%	21%	0%	33%
CC(=O)c1cccc(NC(=O)NC2CCN(c3ccnc(Nc4ccc(F)cc4)n3)C2)c1 (stereo not shown) [GSK1379710]	0%	6%	0%	0%	20%	9%	0%	30%	0%	14%
O=C(Nc1n[nH]c2cc(-c3ccsc3)ccc12)C1CC1 [SB-732932]	0%	20%	12%	5%	94.7%	5%	0%	16%	8%	0%
CNCc1ccc2nc(NC(=O)c3ccc(C(C)(C)C)cc3)cn2c1	22%	3%	0%	7%	30%	3%	15%	83%	0%	0%
Fc1ccc(-c2nc3n(c2-c2ccncc2)CCS3)cc1 [GI98581]	5%	21%	0%	0%	5%	4%	0%	98.4%	14%	14%
O=c1cc(N2CCOCC2)nc2n(Cc3ccccc3F)ccn12 [GSK2297428]	0%	0%	0%	0%	33%	0%	0%	5%	0%	26%
CNc1cc(-c2ccc3c(N)n[nH]c3c2)nc(N)n1 [GSK2224810]	8%	0%	0%	6%	58%	0%	0%	23%	0%	38%
COc1ccc(-c2coc3ccc(-c4nnc(C)o4)cc23)cc1	9%	9%	0%	1%	0%	0%	18%	0%	14%	0%
CC(=O)c1c(C)c2cnc(Nc3ccn(C)n3)nc2n(C2CCCC2)c1=O	0%	2%	1%	0%	18%	0%	0%	0%	0%	15%
CNc1nc(-c2ccc3c(N)n[nH]c3c2)cc(N2C[C@@H](C(=O)NC3CCCCC3)OC[C@H]2C)n1 [GSK2375584]	2%	22%	14%	5%	15%	0%	0%	23%	0%	42%
Cc1ccccc1-c1cc(-c2c[nH]nc2-c2ccccn2)ccn1 [GW680061]	0%	13%	15%	3%	14%	0%	0%	85%	0%	28%
COc1ccc(Nc2nccc(-c3ccc(NC(=O)c4cc5cc(F)ccc5[nH]4)cc3)n2)cc1 [GSK1229496]	0%	0%	0%	0%	8%	6%	0%	4%	0%	43%
COc1ccc(Nc2nccc(N3CCC(NC(=O)c4cc5ccccc5s4)C3)n2)cc1 (stereo not shown) [GSK1379738]	6%	0%	17%	7%	47%	60%	0%	20%	0%	42%
c1ccc(-c2ccnc3[nH]ccc23)cc1 [SB-693578]	0%	8%	14%	1%	93.5%	25%	55%	3%	0%	39%
COc1cc2ncnc(Nc3cccc(Br)c3)c2cc1OC.Cl [GI230329]	0%	13%	3%	4%	63%	12%	0%	47%	0%	46%
